# Assay results published in publication PMC5540273 (PLoS ONE, 2017).
# How the values were obtained:
# Conditions in all cases: concentration: 1 μM, replicates: in singlicate; n = 1
# [1] = system: HIPK3
# [2] = system: HIPK4
# [3] = system: HPK1
# [4] = system: HUNK
# [5] = system: ICK
# [6] = system: IGF1R
# [7] = system: T1, IKK-alpha
# T1 construct: gene CHUK
# [8] = system: T2, IKK-beta
# T2 construct: gene IKBKB
# [9] = system: T3, IKK-epsilon
# T3 construct: gene IKBKE
# [10] = system: INSRR
# 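Note: KINOMEscan kinase panel screen.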
Compound,%Inh [1] [%],%Inh [2] [%],%Inh [3] [%],%Inh [4] [%],%Inh [5] [%],%Inh [6] [%],%Inh [7] [%],%Inh [8] [%],%Inh [9] [%],%Inh [10] [%]
CCC(=O)c1c(-c2ccccc2)c2cc(Cl)ccc2c(=O)n1Cc1ccc(C(=O)O)cc1,0,0,0,0,0,0,0,0,0,0
COc1ccc(CNC(=O)NC2CCN(c3ccnc(Nc4ccc(F)cc4)n3)C2)cc1 (centres unmarked) [GSK1379706],30,8,49,0,0,13,3,0,30,0
Cc1ccc(Oc2ccc(Nc3ncnc4cc[nH]c34)cc2C)cn1,24,0,0,4,33,0,0,8,50,0
Cc1ccc(-c2ccc3c(ccc4sc5c(c43)NC[C@@H](C)N=C5N(C)C)n2)cn1,0,9,8,5,0,0,11,0,0,0
O=C(Nc1n[nH]c2cc(-c3ccccc3F)ccc12)C1CC1 [SB-733371],3,0,8,0,32,0,0,0,0,9
COC(=O)c1c(-c2ccccc2)c2cc(Br)ccc2c(=O)n1Cc1ccc(S(C)(=O)=O)cc1,10,5,0,27,50,9,9,6,15,1
CCc1ccc(-c2ccc3c(c2)-c2nn(C)cc2S(=O)(=O)N3C)cc1,0,0,18,47,0,0,0,1,0,0
COc1cc2nccc(Nc3ccc(OCc4ccc(NC(C)=O)cc4)cc3)c2cc1OC.Cl [GW440135],0,0,36,21,0,0,10,0,3,8
CCS(=O)(=O)c1ccc(OC)c(Nc2ncc(-c3ccc(F)cc3)o2)c1.Cl [GW591947],37,0,17,22,0,20,0,1,0,0
O=C(NCCNc1ccnc(Nc2ccc(F)cc2)n1)Nc1ccc2c(c1)OCO2 [GSK1379882],9,0,37,1,0,0,3,7,14,0
COc1cc2nccc(Nc3cccc(Oc4ccccc4)c3)c2cc1OC.Cl [GW284543],0,21,2,15,0,14,0,0,0,0
Cc1nnc(-c2ccc(C)c(-c3ccc(C(=O)O)cc3)c2)o1 [GW608005],7,0,7,0,0,0,30,25,1,10
CCS(=O)c1ccc(-c2coc3ccc(-c4nnc(C)o4)cc23)cc1 (centres unmarked),21,0,11,0,10,0,10,6,0,0
Cc1cccc(-c2cc(-c3c[nH]nc3-c3ccccn3)ccn2)c1 [GW679395],13,0,32,10,9,0,4,25,21,0
Nc1ncnc2c1ncn2-c1ccc(Cl)cc1 [AH2635],0,0,27,19,0,0,0,0,30,0
Nc1nc(-c2ccccc2F)c(-c2ccnc3ccccc23)s1 [GW560459],3,0,7,12,0,20,28,9,18,0
COc1cccc(C2=C(Nc3cccc(C(=O)O)c3)C(=O)NC2=O)c1 [SB-390770],1,7,5,20,0,8,0,6,0,19
